The text below walks through data of PubChem BioAssay (Tox21).

Several values for one entry are separate records, joined by “and”; a condition that tells them apart may be missing. Equal entries are not always repeated. Results filed as inconclusive are left out. A structure can be active in one record and inactive in another. Activity calls are given as the source filed them. The call rests on the fitted dose curve; in most records, active means well fitted curve in the direction sought with a large enough effect in the repeat runs; inconclusive means weak or mixed curves; inactive means no such curve, though single readings can be large; an effect the other way counts as inactive or inconclusive.

Test [1] is described as follows: A CellTox Green Cytotoxicity Assay to monitor cytotoxicity in HEK293 cells - 8 hour (AID 1224884). Further: nearly all actives have a fitted effect of over 35% in size. Further: potency means the concentration at half of the fitted maximal effect. Summed up: (§1)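 HEK293 cells, 600/well, were preincubated 5 hours and then exposed to compounds at 37 C for up to 40 hours. A cell-impermeant cyanine dye staining dead-cell DNA was read by fluorescence at 0, 8, 16, 24, 32 and 40 h time points.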
A short description of test [2]: qHTS RealTime-Glo MT Cell Viability Assay in HepG2 cells - 16 hour (AID 1224885). Further: nearly all actives have a fitted effect of over 50% in size. Further: potency means the concentration at half of the fitted maximal effect. Put shortly:
(§2)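 HepG2 cells (600/well) were dispensed with RealTime-Glo reagents, incubated 5 h at 37 °C, then treated with compounds in DMSO for up to 40 h. Nonlytic NanoLuc luminescence reflecting viable cells was read at each stated time point.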
Background: In qHTS, concentration-response curves come from the screen itself.

Test [3] in a line: qHTS RealTime-Glo MT Cell Viability Assay in HEK293 cells - 24 hour (AID 1224886). Further: nearly all actives have a fitted effect of over 50% in size. Further: potency means the concentration at half of the fitted maximal effect. Put shortly: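 HEK293 cells seeded with NanoLuc/prosubstrate reagent, rested 5 h at 37 C, then dosed and kept at 37 C up to 40 h. Nonlytic real-time luminescence from viable cells read at 0, 8, 16, 24, 32 and 40 h.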
Test [4] can be described thus: qHTS RealTime-Glo MT Cell Viability Assay in HEK293 cells - 8 hour (AID 1224887). Further: top concentration of the series differs between compounds; nearly all actives have a fitted effect of over 50% in size. Summed up: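 600 cells/well were plated with the nonlytic NanoLuc/prosubstrate reagent, pre-incubated 5 h, then given 23 nL of compound in DMSO. Incubation at 37 C for 40 h, with luminescence from viable-cell-reduced substrate read repeatedly from 0 h.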
Test [5] can be described thus: A CellTox Green Cytotoxicity Assay to monitor cytotoxicity in HEK293 cells - 16 hour (AID 1224888). Further: nearly all actives have a fitted effect of over 35% in size. Further: potency means the concentration at half of the fitted maximal effect. Put shortly:
as §1

The nature of test [6]: qHTS RealTime-Glo MT Cell Viability Assay in HepG2 cells - 0 hour (AID 1224889). Further: nearly all actives have a fitted effect of over 50% in size. Put shortly: as §2
Test [7] is described as follows: A CellTox Green Cytotoxicity Assay to monitor cytotoxicity in HepG2 cells - 8 hour (AID 1224890). Further: nearly all actives have a fitted effect of over 45% in size. Further: potency means the concentration at half of the fitted maximal effect. Put shortly: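 HepG2 cells, 600/well, preincubated 5 h with CellTox Green dye, then exposed to Tox21 compounds in DMSO at 37 C for up to 40 h. Dead-cell DNA fluorescence read at the indicated time point.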
Test [8] is described as follows: qHTS assay to identify small molecule antagonists of the estrogen receptor alpha (ER-alpha) signaling pathway using the BG1 cell line in the presence of 0.1 nM 17-beta-estradiol - cell viability counter screen (AID 1259241). Further: nearly all actives have a fitted effect of over 40% in size. Further: potency means the concentration at half of the fitted maximal effect. Summed up:
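Cytotoxicity counter-screen: live-cell protease activity measured by fluorescence (30 min reagent step) in the same wells. Cells were VM7Luc4E2 with endogenous ER-alpha and ERE-driven luciferase, treated 22 hr at 37C alongside 0.1 nM 17beta-estradiol final.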

Test [9] is described as follows: qHTS assay to identify small molecule antagonists of the androgen receptor (AR) signaling pathway using the MDA cell line in the presence of 0.5 nM R1881 - cell viability counter screen (AID 1259242). Further: nearly all actives have a fitted effect of over 45% in size. Further: potency means the concentration at half of the fitted maximal effect. Summed up: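 MDA-kb2 cells (MMTV-luciferase, AR/GR responsive) were treated with compounds plus 0.5 nM R1881 (final) for 16 hr at 37C, 0% CO2. Viability was then read in the same wells as live-cell protease fluorescence (CellTiter-Fluor, 30 min).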

Test [10] concerns the target Androgen receptor (Homo sapiens) (UniProt P10275). Briefly: qHTS assay to identify small molecule antagonists of the androgen receptor (AR) signaling pathway using the MDA cell line in the presence of 0.5 nM R1881 (AID 1259243). From the text: U.S. Tox21 Program National Center for Advancing Translational Sciences [NCATS] NIH Chemical Genomics Center [NCGC] U.S. Environmental Protection Agency [EPA] National Institutes of Environmental Health Sciences [NIEHS] National Toxicology Program [NTP] U.S. Food and Drug Administration [FDA] Tox21 Assay Overview: Androgen receptor (AR) is an important member of the nuclear receptor family. Its signaling plays a critical role in AR-dependent prostate cancer and other androgen related diseases. Considerable attention has been given in the past decades to develop methods to study and screen for the environmental chemicals that have the potential to interfere with metabolic homeostasis, reproduction, developmental and behavioral functions. Therefore AR binding assay for screening androgen antagonists can be used to identify potential endocrine disruptors. MDA-kb2 cells (from ATCC, deposited by Wilson et al.) were used to screen for AR inhibitors against Tox21 compound libraries. These cells are human breast carcinoma cells that were stably transfected with a luciferase reporter gene under control of the MMTV promoter that contains response elements for both androgen receptor (AR) and glucocorticoid receptor (GR). The current screening for identification of AR inhibitors against Tox21 libraries used lower concentration (0.5 nM) of R1881 as a stimulator.
Tox21 Assay Protocol Summary: MDA-kb2 cells (cells cultured without CO2) were dispensed at 3,000 cells/well in 4 uL of culture medium into white wall/solid-bottom 1536-well plates (Corning Life Sciences, Corning, NY) using a Multidrop Combi (ThermoFisher Scientific, Waltham, MA) dispenser. […] For luciferase reporter gene assay, 4 uL of ONE-Glo reagent (Promega Corporation, Madison, WI) was added to each well using the FRD and after 30 min incubation at room temperature luminescence intensity was measured using ViewLux plate reader (PerkinElmer, Shelton, CT).

Androgen receptor (Homo sapiens), sequence (P10275 whole entry, looked up): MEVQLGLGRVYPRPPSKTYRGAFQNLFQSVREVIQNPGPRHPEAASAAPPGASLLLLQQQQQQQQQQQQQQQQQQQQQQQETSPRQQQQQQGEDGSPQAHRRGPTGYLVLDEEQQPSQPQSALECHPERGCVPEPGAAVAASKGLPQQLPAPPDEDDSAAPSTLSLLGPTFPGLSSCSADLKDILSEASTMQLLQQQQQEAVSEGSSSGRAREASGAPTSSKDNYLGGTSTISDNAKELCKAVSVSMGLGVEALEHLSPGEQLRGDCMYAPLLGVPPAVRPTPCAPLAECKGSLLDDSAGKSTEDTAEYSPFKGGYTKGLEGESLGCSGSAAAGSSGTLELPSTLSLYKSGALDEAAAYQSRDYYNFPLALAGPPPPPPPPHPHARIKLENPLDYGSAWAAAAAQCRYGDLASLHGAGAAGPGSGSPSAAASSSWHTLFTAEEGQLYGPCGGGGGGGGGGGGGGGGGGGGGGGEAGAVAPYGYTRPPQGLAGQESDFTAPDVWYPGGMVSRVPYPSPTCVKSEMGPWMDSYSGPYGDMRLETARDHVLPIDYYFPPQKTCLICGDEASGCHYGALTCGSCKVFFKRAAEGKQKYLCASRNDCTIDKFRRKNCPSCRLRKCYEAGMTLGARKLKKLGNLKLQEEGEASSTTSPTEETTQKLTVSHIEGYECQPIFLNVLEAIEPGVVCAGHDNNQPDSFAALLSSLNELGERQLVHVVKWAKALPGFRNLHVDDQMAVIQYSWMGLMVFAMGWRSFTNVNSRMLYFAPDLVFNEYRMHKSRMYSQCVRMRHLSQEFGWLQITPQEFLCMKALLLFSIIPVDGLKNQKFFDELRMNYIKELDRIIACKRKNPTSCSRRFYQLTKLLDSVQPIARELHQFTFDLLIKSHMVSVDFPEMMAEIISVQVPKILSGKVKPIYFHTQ

For the molecule `CCCC[n+]1cccc(C)c1`, the Potency result in test [1], in [2], in test [3], in test [4], in [5] and in [6] was “inactive” each time. For the same molecule, the Potency result in test [7], in test [8] and in test [9] was “inactive” each time.
For `COP(=O)(OC)OC=C(Cl)Cl`, the Potency result in test [1], in [2], in test [3], in [5], in [6] and in test [7] was “inactive” in each case. Moreover, the Potency entry in [8] and in [9] was “inactive” in each case.
Regarding `CCCCCCCCCCCCn1cc[n+](C)c1`, the Potency entry is “inactive and 55.9 µM (active)” in test [1]; 44 µM (active) and inactive in test [7]. Also, the Potency result in test [4], in [6] and in [8] was “inactive” in each case.
For the molecule `Nc1ccc(-c2ccc(N)c(Cl)c2)cc1Cl`, the Potency entry was “inactive and 49 µM (active)” in test [1]; “inactive and 49 µM (active)” in [2]; 15.6 µM (active) and 24.5 µM (active) in test [3]; “inactive and 43.6 µM (active)” in [7]. Further, the Potency entry in test [6], in test [8] and in test [9] was “inactive” each time.
As to `Cc1cc(Cl)ccc1N`, the Potency result in [1] is “inactive and 34.7 µM (active)”; in test [7] it was “inactive and 43.6 µM (active)”. The Potency entry in test [2], in [3], in test [6], in test [8] and in test [9] was “inactive” each time.
In the case of `COP(=O)(OC)C(O)C(Cl)(Cl)Cl` (stereo not given), the Potency result in [1], in test [2], in test [3], in [5], in test [6] and in [7] was “inactive” each time. Moreover, the Potency result in test [8] and in test [9] was “inactive” each time.
In the case of `O=[N+]([O-])O`, the Potency result in test [1], in [2], in test [3], in test [5], in test [6] and in test [7] was “inactive” each time. In addition, the Potency entry in test [8] and in [9] was “inactive” throughout.
As for `CCCCn1cc[n+](C)c1`, the Potency entry in test [1], in [2], in [3], in [5], in [6] and in [7] was “inactive” throughout. Moreover, the Potency entry in [8] and in [9] was “inactive” in each case.
On to `COCC(=O)N(c1c(C)cccc1C)C(C)C(=O)OC` (stereo not given), for which the Potency result in [1], in [2], in test [3], in test [5], in test [6] and in [7] was “inactive” throughout. Besides, the Potency result in test [8] and in [9] was “inactive” in each case.
For `O=C(O)CCl`, the Potency entry in test [1], in [2], in test [3], in test [5], in test [6] and in test [7] was “inactive” each time. Besides, the Potency entry in test [8] and in test [9] was “inactive” throughout.
With `O=C(O)COc1ccc(Cl)cc1Cl`, the Potency entry in test [1], in [2], in [3], in [5], in [6] and in test [7] was “inactive” throughout. The Potency entry in test [8] and in test [9] was “inactive” in each case.
As to `CCCCCCCCCCCCCCCCn1cc[n+](C)c1`, the Potency result in test [1] is “inactive and 49.4 µM (active)”; in test [2] it was “inactive and 49.4 µM (active) and 49.1 µM (active)”; in test [7] it was “inactive and 55.4 µM (active) and 55.1 µM (active)”; in test [9], “inactive and 34.7 µM (active) and 48.7 µM (active)”. Also, in [6], the Potency entry is “inactive”.
On to `CC(=O)[O][Hg][c]1ccccc1`, for which the Potency entry in [1] and in test [6] was “inactive” throughout. The Potency in [2] is 1.72 µM (active) and 1.74 µM (active) and 1.07 µM (active); in test [3], 344 nM (active) and 1.1 µM (active) and 239 nM (active); in [5], 1900 nM (active); in [7] it was 2.73 µM (active) and 2.19 µM (active) and 1.2 µM (active); in test [8] it was 4.81 µM (active) and 9.69 µM (active) and 11.9 µM (active); in [9] it was 1.92 µM (active) and 6.11 µM (active) and 2.66 µM (active). Also, in [10], the Potency was 606 nM (active) and 2.43 µM (active) and 1.19 µM (active).
Turning to `COc1ccc(N)cc1`, the Potency result in test [1], in [2], in [3], in test [5], in test [6] and in test [7] was “inactive” in each case. For the same molecule, the Potency entry in test [8] and in test [9] was “inactive” throughout.
On to `O=P1(N(CCCl)CCCl)NCCCO1` (stereo not given), for which the Potency entry in test [1], in test [2], in test [3], in test [5], in test [6] and in test [7] was “inactive” throughout. The Potency result in test [8] and in [9] was “inactive” each time.
With `CCCCn1cc[n+](C)c1C`, the Potency entry in [1], in [2], in test [3], in [5], in test [6] and in test [7] was “inactive” in each case. Further, the Potency entry in test [8] and in test [9] was “inactive” in each case.
For the molecule `CCC[N+]1(C)CCCC1`, the Potency entry in [1], in test [2], in test [3], in test [5], in [6] and in test [7] was “inactive” in each case. Moreover, the Potency entry in [8] and in test [9] was “inactive” throughout.
